Source: PubChem BioAssay (NCI)
Values joined by “and” are separate entries in the source; they are usually repeats but may differ in a detail not shown here. Identical values can stand only once. This is part of a sample that, as a whole, favours compounds with a hit. Of some 83,000 tested, about 20% had one in any assay.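 Values shown are percent growth following 48 h exposure of cells in 96-well plates to a single concentration of compound; below 10 was considered active.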 Active and inactive are the calls of the source.

The compounds below were run on MDA-MB-468 breast (assay: NCI-60 one-dose screen, 48 h (100 = growth as untreated, 0 = no growth, -100 = all killed)). Details: 10 µM unless noted.

Row | Structure (SMILES) | growth
1 | COc1ccc(Nc2nc(SCC(C)C)nc(-c3ccc(F)cc3)c2C#N)cc1 | 32.6% (inactive)
2 | COc1ccc(SC2c3ccc(O)cc3Oc3nc(N)c(C#N)c(N)c32)cc1 (stereo unspecified) | 89.6% (inactive)
3 | Nc1nc(N)c2c(n1)NC1(C=C(O)c3ccccc31)C1=C(N2)c2ccccc2C1=O (stereo unspecified) | 127% (inactive)
4 | COc1ccc(-c2cc(-c3ccc(N(C)C)cc3)n3c(n2)nc2ccccc23)cc1 | 50.8% (inactive)
5 | CC[C@@](C)(NC(=O)C(C)(C)NC(=O)[C@@H](NC(=O)[C@@H]1CCCN1C(=O)C(C)(C)NC(=O)[C@H](CC(C)C)NC(=O)CNC(=O)C(C)(C)NC(=O)[C@@H](NC(=O)C(C)(C)NC(=O)[C@H](CCC(N)=O)NC(=O)[C@H](C)NC(=O)C(C)(C)NC(=O)[C@H](C)NC(=O)C(C)(C)NC(=O)[C@H](C)NC(=O)C(C)(C)NC(C)=O)C(C)C)C(C)C)C(=O)N[C@@H](CCC(N)=O)C(=O)N[C@@H](CCC(N)=O)C(=O)N[C@H](CO)CC1CCCCC1 | -10.9% [5 µM] (active)
6 | COc1ccc(-c2cs/c(=N\N=C\c3ccc(O)cc3O)n2/N=C/c2ccc(O)cc2O)cc1 | -23.3% (active)
7 | COc1cc2ncnc(Nc3ccc(F)c(Cl)c3)c2cc1OCC(=O)N1CCCCC1 | -41.9% (active)
8 | CCOC(=O)c1nn(-c2ccccc2)c(=O)c2c(N)c(C#N)c(-c3cccs3)cc12 | 69.9% (inactive)
9 | CC(C)CC(CC1=CCC2CC1C2(C)C)C1=C(O)C(C)(C)C(=O)C(C)(C)C1=O (stereo unspecified) | 6.32% (active)
10 | COc1cc(-c2nc(N3CCN(C)CC3)c3ccccc3n2)cc(OC)c1OC | 38.4% (inactive)
11 | COc1cc(NC(=O)Nc2cccc(-c3cc(=O)c4c(OC)c(OC)c(OC)cc4o3)c2)cc(OC)c1OC | 40.4% (inactive)
12 | O=C(/C=C/c1ccc(Cl)cc1)c1ccccc1 | 89.7% (inactive)
13 | Cc1cccc(C(=O)O)n1 | 111% (inactive)
14 | CCCCC(O)Cn1ncc(C(=O)OCC)c1NC(=O)NCc1ccccc1C(F)(F)F (stereo unspecified) | 98.7% (inactive)
15 | CCOC(=O)C(C#N)=C1CCN(C)CC1 | 123% (inactive)
16 | N#C/C(=C/c1ccc([N+](=O)[O-])cc1)n1nnc2cc(F)c(F)cc21 | 19.8% (inactive)
17 | COc1ccc(/C=C2\COc3ccc(O)c(O)c3C2=O)cc1OC | -22.8% (active)
18 | O=C(Cn1c2ccccc2c2ccncc21)N/N=C/c1c[nH]c2ccccc12 | 43.4% (inactive)

Row | Structure (SMILES) | growth
19 | COC(=O)CNC(=O)[C@H](Cc1ccccc1)NCc1ccncc1 | 97.4% (inactive)
20 | CSc1n(Cc2ccc3ccccc3c2)c(C)c[n+]1Cc1ccc2ccccc2c1 | -47.5% (active)
21 | Cc1csc(/N=C(N)/N=C(\N)c2cccc(C#N)c2)n1 | 101% (inactive)
22 | COc1ccccc1-n1cnc(N)c1C(=O)c1cc(OC)c(OC)c(OC)c1 | 39.3% (inactive)
23 | N=C(N)c1ccc(OCCSCCOc2ccc(C(=N)N)cc2)cc1 | 40.1% (inactive)
24 | O=C(NC1CCCCCC1)c1ccc2c(=O)n3c(nc2c1)CCCCC3 | 81.2% (inactive)
25 | Cc1ccc(C(=O)/C(=C/c2ccc([N+](=O)[O-])cc2)S(=O)Cc2ccccc2)cc1 (stereo unspecified) | -54.1% (active)
26 | COC(=O)N[C@H]1CCc2cc(OC)c(OC)c(OC)c2-c2ccc(SC)c(=O)cc21 | -32% (active)
27 | CN1CCN(Cc2ccc(NC(=O)c3cncc(C#Cc4cnc5ccc(O[C@@H]6CCOC6)nn45)c3)cc2C(F)(F)F)CC1 | -72.6% (active)
28 | Nc1nc(Nc2ccccc2)c2ncn(Cc3ccc4c(c3)OCO4)c2n1 | 13.4% (inactive)
29 | CCCc1cn(CC(=O)Nc2nc3ccccc3s2)nn1 | 110% (inactive)
30 | Cc1ncc(C(=O)Nc2ccc(CN3CCN(C)CC3)c(C(F)(F)F)c2)cc1C#Cc1cnc(NC2CC2)c2ncccc12 | 32% (inactive)
31 | CN(C)Cc1ccccn1 | 105% (inactive)
32 | COc1cc(-c2nc3ccccc3[nH]2)ccc1OCc1nnc(-c2ccc(Br)cc2)o1 | 80.5% (inactive)
33 | COc1ccc(C(CC(=O)c2ccc3c(c2)OCO3)C(=O)O)cc1OC (stereo unspecified) | 114% (inactive) and 103% (inactive)
34 | O=C(Nc1ccncc1)C(=O)c1cn(S(=O)(=O)c2ccccc2F)c2ccccc12 | 16.4% (inactive)
35 | Oc1[nH]c2ccccc2c1/C=c1/cc2c(c(-c3ccc(F)cc3)n1)=Nc1ccccc1-2 | -60.8% (active)
36 | O=S(=O)(/N=C1C=C/C(=N\S(=O)(=O)c2ccccc2)c2ccccc2\1)c1ccccc1 | 79.3% (inactive)
